# PubChem BioAssay
# Inconclusive results are not listed. Calls of active or inactive are those of the source. Cut-off read from the data, not from the text of the source, unless noted: active = inhibition above about 80%; inactive = the rest.
# Columns and labels:
# [1] = viability loss in pontine glioma line – cell-based, SU-DIPG-XVII, MIPE5.0, CellTiter-Glo, qHTS, dose response (AID 1347060; cut-off not given, nearly all actives have AC50 up to about 26 µM;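 for AC50: cells exposed to compound for 48 hours before viability readout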); conditions: CellTiter-Glo ATP luminescence
# [2] = viability loss in pontine glioma line – cell-based, SU-DIPG-XXV, MIPE5.0, CellTiter-Glo, qHTS, dose response (AID 1347065; cut-off not given, nearly all actives have AC50 up to about 26 µM;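 note: cells exposed to compound for 48 hours before ATP readout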); conditions: CellTiter-Glo ATP luminescence
# [3] = viability loss in pontine glioma line – cell-based, SU-DIPG-XIII, MIPE5.0, CellTiter-Glo, qHTS, dose response (AID 1347064; cut-off not given, nearly all actives have AC50 up to about 23 µM;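 for AC50: cells exposed to compound for 48 hours before the viability read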); conditions: CellTiter-Glo ATP luminescence
# [4] = growth inhibition of DIPG cells – cell-based, MIPE5.0 library, qHTS (AID 1347068; cut-off not given, nearly all actives have IC50 up to about 30 µM); conditions: SU-DIPG-XXV viability
# [5] = JHH-DIPG-1 glioma cell viability, MIPE5.0 library, CellTiter-Glo luminescence, qHTS (AID 1347067; cut-off not given, nearly all actives have AC50 up to about 26 µM;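 note: cells exposed to compound for 48 hours before readout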); conditions: JHH-DIPG-1 glioma viability, CellTiter-Glo ATP luminescence
# [6] = viability loss with induced miR-34 in A549 – imaging, A549 dox-inducible miR-34, nuclei and caspase counts, primary screen (AID 1347080;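 active = compounds whose cell count with miR-34 switched on is under 0.7 times the count with it off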); conditions: A549 miR-34 inducible, Hoechst nuclei count, 48 h
# [7] = MELAS cybrid and Rieske KO viability enhancers – cell-based, MELAS cybrids, Rieske KO mouse fibroblasts, CellTiter-Glo, primary screen (AID 1508586;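 active = mean z-score across replicates of 1.96 or higher in either the MELAS or the Rieske mutant cell line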;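 note: z relative to plate mean and SD of compound and empty wells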); conditions: low glucose
# [8] = growth inhibition, single agent or in combination, cell-based, chromothripsis tumors, cisplatin or BGB combos (AID 1671449); conditions: LFS_MB_P medulloblastoma cells;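 note: cells exposed for 96 hours; 0% = vehicle DMSO and 100% = killing by high DMSO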
# [9] = growth inhibition, single agent and combos, cell-based, chromothripsis tumors, cisplatin or BGB combos (AID 1671450); conditions: HDN33 neuroblastoma cells, stronger effect = higher value;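 note: cells exposed to compound for four days; 0% = vehicle DMSO and 100% = cell killing by high DMSO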
# [10] = growth inhibition, single agents and combos, ICB984, cell-based, cisplatin or BGB combos, synergistic combos for chromothripsis tumors (AID 1671451; call rule not given here;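 note: cells exposed for 96 hours before readout; 0% = vehicle DMSO and 100% = killing by high DMSO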); conditions: ICB984 medulloblastoma cells, drug combinations, stronger effect = higher value
# [11] = growth inhibition, single agents and combos, LFS_MB_1R, cell-based, cisplatin or BGB combos, synergistic combos for chromothripsis tumors (AID 1671452); conditions: LFS_MB_1R medulloblastoma cells, stronger effect = higher value;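 note: cells exposed for 96 hours before readout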
# [12] = growth inhibition, single agents and combos, HTB85, cell-based, BGB or cisplatin IC20 combos, synergistic combos for chromothripsis tumors (AID 1671453); conditions: HTB85 osteosarcoma cells, drug combinations, stronger effect = higher value;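 note: cells exposed for 96 hours before readout; 0% = vehicle DMSO and 100% = high DMSO killing control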
# [13] = growth inhibition, single agents and combos, CRL2098, cell-based, BGB or cisplatin IC20 combos, synergistic combos for chromothripsis tumors (AID 1671454); conditions: CRL2098 osteosarcoma cells, drug combinations, stronger effect = higher value;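 note: cells exposed for 96 h before readout; 0% = vehicle DMSO and 100% = killing by high DMSO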
# [14] = growth inhibition, single agents and combos, HD-MB03, cell-based, BGB or cisplatin IC20 combos, synergistic combos for chromothripsis tumors (AID 1671455; in the data active = inhibition above about 83%;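 note: 0% = vehicle DMSO and 100% = high DMSO as cytotoxic control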); conditions: HD-MB03 medulloblastoma cells, stronger effect = higher value
# [15] = growth inhibition, single agents and combos, UWB1.289, cell-based, BGB or cisplatin combos, synergistic combos for chromothripsis tumors (AID 1671456); conditions: UWB1.289 ovarian carcinoma cells, stronger effect = higher value;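 note: cells exposed to compound for four days; 0% = vehicle DMSO and 100% = killing by high DMSO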
# [16] = growth inhibition, single agents and combos, LFS_MB_2R, cell-based, cisplatin combos, synergistic combos for chromothripsis tumors (AID 1671457); conditions: LFS_MB_2R medulloblastoma cells, stronger effect = higher value;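 note: cells exposed to compound for four days before readout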
# [17] = growth inhibition, MDA-MB-436, cell-based, BGB or cisplatin combos, synergistic combos for chromothripsis tumors (AID 1671458; call rule not given here;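 note: cells exposed for 96 hours; 0% = vehicle DMSO and 100% = killing by high DMSO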); conditions: MDA-MB-436 breast carcinoma growth inhibition, drug combinations, stronger effect = higher value
# [18] = UWB1.289_BRCA1 ovarian cancer growth, cell-based, BGB or cisplatin combinations (AID 1671459); conditions: UWB1.289 BRCA1 ovarian carcinoma, drug combinations, stronger effect = higher value
# [19] = drug combination toxicity in non-malignant astrocytes – cell-based, BGB or cisplatin IC20 combos, cytotoxicity control for chromothriptic childhood tumor combination screen (AID 1671460); conditions: Human astrocytes, viability inhibition, drug combinations, at 0.5 µM, stronger effect = higher value;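 note: cells exposed to compounds for 96 hours before viability readout; 0% = vehicle and 100% = killing control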
# [20] = BT084 cell growth, single and combined drugs, ICGC_MB145, cisplatin and BGB IC40 combos (AID 1671461); conditions: BT084 medulloblastoma cells, drug combinations, stronger effect = higher value;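 note: cells exposed to drugs for 96 hours; 0% = vehicle DMSO and 100% = high DMSO full killing control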
# [21] = RCMB18 cell growth, single agent and combined, cisplatin and BGB IC40 combos (AID 1671462); conditions: RCMB18 medulloblastoma cells, stronger effect = higher value;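 note: cells exposed to compound for four days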
# [22] = CRL1545 cell growth, single agent and combined, cisplatin and BGB IC20 combos (AID 1671464); conditions: CRL1545 osteosarcoma cells, stronger effect = higher value;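 note: cells exposed to compound for 96 hours before readout; 0% = vehicle DMSO and 100% = high DMSO killing control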
# [23] = measured here: combination with BGB IC40, at 0.05 µM
# [24] = measured here: with BGB IC20 combination, at 0.5 µM
# [25] = measured here: with cisplatin IC20 combination, at 0.5 µM
# [26] = measured here: combination with cisplatin, at 0.5 µM
# [27] = measured here: combination with cisplatin, at 5 µM
compound,measurement,setting,value
CCn1nc(C2CCN(C(=O)CCO)CC2)nc1-c1cnc(N)c(-c2nnc(C(C)(C)C)o2)n1,AC50,[1],5.9 µM (active)
same,AC50,[2],2.09 µM (active)
CC(C)Cc1ccc([C@@H](C)C(=O)NS(C)(=O)=O)cc1,outcome,[1],inactive
same,outcome,[3],inactive
same,outcome,[4],inactive
CN[C@@H](C)C(=O)N[C@@H]1C(=O)N(Cc2c(C)ccc3ccccc23)c2ccc(C#N)cc2N(C(C)=O)[C@H]1C,outcome,[1],inactive
same,outcome,[3],inactive
same,outcome,[5],inactive
same,outcome,[4],inactive
COc1ccc(Cl)c(Nc2nc3ccccc3nc2NS(=O)(=O)c2cccc(NC(=O)C(C)(C)N)c2)c1,AC50,[1],14.8 µM (active)
same,AC50,[2],10.5 µM (active)
Cc1cc2c(F)c(Oc3ncnn4cc(OCC(C)OC(=O)C(C)N)c(C)c34)ccc2[nH]1 (stereo not drawn),AC50,[1],16.6 µM (active)
same,AC50,[3],16.6 µM (active)
same,fold change,"[6]; stronger effect = lower value, cell number ratio, induced over uninduced",1.09 (inactive)
same,fold change,[6]; measured here: relative caspase fold change +Dox/-Dox,0.564
same,cell count,"[6]; measured here: total cells with miR-34 induction, stronger effect = lower value",4840
same,cell count,[6]; measured here: total cells without miR-34 induction,4460
same,z-score,"[7]; MELAS cybrid survival, CellTiter-Glo 48 h, stronger effect = higher value",0.128 (inactive)
same,z-score,"[7]; Rieske KO mouse fibroblast survival, CellTiter-Glo 72 h",1.06
COc1cc(-c2cc(-c3ccc(N4CCNCC4)cc3)cnc2C)cc(OC)c1OC,outcome,[1],inactive
same,outcome,[3],inactive
same,outcome,[4],inactive
O=C(CCCCCCNC(=O)c1cnc(N(c2ccccc2)c2ccccc2Cl)nc1)NO,AC50,[1],8.33 µM (active)
same,AC50,[3],3.72 µM (active)
same,AC50,[5],7.42 µM (active)
same,inhibition,"[8]; at 0.5 µM, stronger effect = higher value",-18.4% (inactive)
same,inhibition,"[8]; measured here: combination with BGB IC20, at 0.005 µM",-0.623%
same,inhibition,"[8]; measured here: combination with BGB IC40, at 0.005 µM",-22.7%
same,inhibition,[8]; [23],-0.542%
same,inhibition,"[8]; measured here: combination with cisplatin, at 0.5 µM, stronger effect = higher value",-15.1%
same,inhibition,"[8]; measured here: combination with cisplatin, at 5 µM, stronger effect = higher value",99.5%
same,inhibition,"[9]; BGB combo, at 5 µM",50.4%
same,inhibition,[9]; at 0.5 µM,18.7% (inactive)
same,inhibition,"[9]; cisplatin combo, at 5 µM",56.8%
same,inhibition,[9]; [24],15.8%
same,inhibition,[9]; [25],22.8%
same,inhibition,"[9]; single agent, at 5 µM",62.1%
same,inhibition,"[10]; BGB IC20 combo, at 0.005 µM",12.6%
same,inhibition,"[10]; BGB IC40 combo, at 0.005 µM",-39.2%
same,inhibition,"[10]; BGB IC40 combo, at 0.05 µM",39.9%
same,inhibition,[10]; at 0.5 µM,-20.1% (inactive)
same,inhibition,"[10]; cisplatin combo, at 0.05 µM",37.5%
same,inhibition,"[10]; cisplatin combo, at 0.5 µM",-17.2%
same,inhibition,"[10]; cisplatin combo, at 5 µM",-24.9%
same,inhibition,"[10]; measured here: 5 uM single agent, at 5 µM",-20.1%
same,inhibition,[11]; at 0.5 µM,-5.6% (inactive)
same,inhibition,[11]; [23],-9.58%
same,inhibition,[11]; [26],-15.4%
same,inhibition,[11]; [27],66.7%
same,inhibition,[12]; at 0.5 µM,-4.65% (inactive)
same,inhibition,"[12]; measured here: with BGB IC20, at 0.5 µM",-17.2%
same,inhibition,"[12]; measured here: with BGB IC20, at 5 µM",33.1%
same,inhibition,"[12]; measured here: with cisplatin IC20, at 0.5 µM",-7.92%
same,inhibition,"[12]; measured here: with cisplatin IC20, at 5 µM",47.7%
same,inhibition,"[12]; single agent, at 5 µM",54%
same,inhibition,[13]; at 0.5 µM,-36.3% (inactive)
same,inhibition,"[13]; measured here: combination with BGB at IC20, at 0.5 µM",-46.5%
same,inhibition,"[13]; measured here: combination with cisplatin at IC20, at 0.5 µM",-0.706%
same,inhibition,[14]; at 0.5 µM,7.2% (inactive)
same,inhibition,"[14]; measured here: combo with BGB at IC20, at 0.5 µM",-0.477%
same,inhibition,"[14]; measured here: combo with cisplatin at IC20, at 0.5 µM",8.58%
same,inhibition,[15]; at 0.5 µM,8.33% (inactive)
same,inhibition,"[15]; measured here: inhibition with BGB combination, at 0.05 µM",-28.3%
same,inhibition,"[15]; measured here: inhibition with cisplatin combination, at 0.05 µM",-17.7%
same,inhibition,[16]; at 0.5 µM,-16.9% (inactive)
same,inhibition,[16]; [26],-6.73%
same,inhibition,[16]; [27],81%
same,inhibition,[17]; at 0.5 µM,-11.7% (inactive)
same,inhibition,"[17]; measured here: BGB combination, at 0.5 µM",-16.5%
same,inhibition,"[17]; measured here: BGB combination, at 5 µM",16.3%
same,inhibition,"[17]; measured here: cisplatin combination, at 0.5 µM",-18%
same,inhibition,"[17]; measured here: cisplatin combination, at 5 µM",30.9%
same,inhibition,"[18]; BGB combination, concentration series, at 5 µM",70.5%
same,inhibition,[18]; at 0.5 µM,15.1% (inactive)
same,inhibition,"[18]; cisplatin combination, concentration series, at 5 µM",83%
same,inhibition,[19],10.7% (inactive)
same,inhibition,[19]; measured here: combo with BGB IC20,11.7%
same,inhibition,[19]; measured here: combo with cisplatin IC20,14%
same,inhibition,[20]; at 0.5 µM,2.48% (inactive)
same,inhibition,"[20]; cisplatin combination, at 0.5 µM",7.21%
same,inhibition,"[20]; cisplatin combination, at 5 µM",78.9%
same,inhibition,"[20]; measured here: BGB IC40 combination 0.05 uM, at 0.05 µM",-0.825%
same,inhibition,"[20]; single agent, at 5 µM",65%
same,inhibition,[21]; at 0.5 µM,-4.94% (inactive)
same,inhibition,"[21]; cisplatin combo, at 5 µM",64.2%
same,inhibition,"[21]; measured here: BGB IC40 combination, at 0.05 µM",-4.49%
same,inhibition,[21]; [26],5.58%
same,inhibition,"[21]; single agent, at 5 µM",31.8%
same,inhibition,[22]; at 0.5 µM,32.3% (inactive)
same,inhibition,[22]; [24],16.7%
same,inhibition,[22]; [25],40.1%
same,inhibition,"[22]; single agent, at 0.05 µM",-5.85%
same,inhibition,"[22]; single agent, at 5 µM",88.6%
